TDP1 cell CPT: growth inhibition of DT40 Tdp1-/-;hTDP1 cells with camptothecin (screen for TDP1 inhibitors) | chicken DT40 Tdp1-/-;hTDP1 cells + 20 nM CPT, ATP luminescence, 48 h | Potency, µM (titrated, usually from 46.2 µM), without a hit: top-dose activity change, negative = growth inhibition, most hits filed as inhibitors | actives 12% (n = 420,000); further: nearly all actives have a fitted effect of over 55% in size
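Cell growth measured by CellTiter-Glo luminescence after a minimum 48 h, 37 C compound exposure with 20 nM CPT in Tdp1-knockout DT40 cells stably expressing hTDP1, seeded 400/well; qHTS titration format.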
HT1080NT lethal: kills 2HG-producing HT-1080-NT fibrosarcoma cells; HT-1080-NT fibrosarcoma viability, CellTiter-Glo ATP luminescence, 48 h; Potency, µM (top dose mostly 46.1 µM), for inactives: at the highest dose activity, negative = less viability, usual class: cytotoxic; actives 1.6% (n = 360,000); AID 686970;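 further: NT is the 2HG producing partner of a matched IDH1 knockdown line; 0% = DMSO-treated cells and -100% = media-only wells without cells; nearly all actives have a fitted effect of over 55% in size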
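A 48-hour cytotoxicity screen used HT-1080-NT cells plated 2 hours before compound delivery. ATP-based CellTiter-Glo luminescence measured viability, normalized to DMSO and no-cell controls.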
HT1080 IDH1KD tx: kills HT-1080 cells with IDH1 knockdown; HT-1080 IDH1 knockdown viability, ATP luminescence, 48 h; Potency, µM (doses to about 46.1 µM), for inactives: at the top dose activity, negative = toxicity, most hits filed as cytotoxic; actives 2% (n = 360,000); AID 686971;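 further: 0% = DMSO wells and -100% = cell-free medium wells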
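IDH1KD HT-1080 cells, 750/well, RPMI + 5% FBS; compound pinned after 2 h settling; 48 h, 37 °C; CellTiter-Glo luminescence; % activity normalised to DMSO and no-cell wells; curves fitted, classed by r2 and efficacy.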
KB-V1 MDR tox: kills drug-selected multidrug resistant KB-V1 cells. actives 3.4% (n = 400,000). KB-V1 MDR cells viability, CellTiter-Glo, 72 h. AID 1347076. Potency, µM (titrated, usually from 46.1 µM), actives largely listed as cytotoxic; further: nearly all actives have a fitted effect of over 60% in size
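KB-V1, DMEM (no phenol red) + 10% FBS; cpd pin-transferred, titration series; 72 h, 37 degrees C; CellTiter-Glo, luminescence. Data normalized, curve-fit.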
TDP1 cell noCPT: qHTS for Inhibitors of human tyrosyl-DNA phosphodiesterase 1 (TDP1): qHTS in cells in absence of CPT. DT40 Tdp1-/- hTDP1 cells, no CPT, ATP luminescence, 48 h. Potency, µM (top dose mostly 46.2 µM), for inactives: top-dose activity change, negative = growth inhibition, hits mostly inhibitors. actives 15% (n = 420,000). AID 686978, 2013; further: nearly all actives have a fitted effect of over 55% in size
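Readout: luminescence from CellTiter-Glo after 30 min in the dark at RT. Cells: DT40 Tdp1-/- with stable hTDP1, 400/well. Exposure: compounds alone, ≥48 hr, 37 °C.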
KB-3-1 cytotox: KB-3-1 parental cell cytotoxicity; actives 1.4% (n = 400,000); Potency, µM (series often up to 46.1 µM), actives largely listed as cytotoxic; KB-3-1 viability, CellTiter-Glo ATP luminescence, 72 h; further: nearly all actives have a fitted effect of over 60% in size
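Parental KB-3-1 adenocarcinoma cells in phenol-red-free DMEM with 10% FBS were pin-treated with compounds at several concentrations, incubated 72 h at 37 °C, and viability read by CellTiter-Glo luminescence; concentration-effect curves were fitted after normalization.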
* = called active by the depositor; ! = not confirmed by another sample; [ ] = dose if it differs, or a comment. Compounds with a hit are over-represented: about 19% of the library has one in this group of screens. The call rests on the fitted dose curve; in most records, active means well fitted curve in the direction sought with a large enough effect; inconclusive means small, poorly fitted or top-dose-only effect, or another doubt; inactive means no such curve, though single readings can be large; an effect the other way counts as inactive or inconclusive. Unless noted, on the % scale 0 is the no-effect control and ±100 the full control effect; potency means the concentration at half of the fitted maximal effect.

What do the screens show for `Cc1ccc(-c2nnn3c2nc(NCc2ccc4c(c2)OCO4)c2ccccc23)cc1`?
TDP1 cell CPT: inconclusive; KB-V1 MDR tox: inactive; TDP1 cell noCPT: inconclusive; KB-3-1 cytotox: inactive

What do the screens show for `CCCN(CC(=O)Nc1ccccc1OC)C(=O)c1ccc2[nH]c3c(c2c1)CC(C)CC3` (configuration not stated)?
TDP1 cell CPT: inconclusive; HT1080NT lethal: -1.6%; HT1080 IDH1KD tx: -21.4%; KB-V1 MDR tox: 16.4µM*; TDP1 cell noCPT: inconclusive; KB-3-1 cytotox: inconclusive

Results for CC1NC(=O)c2cc3ccccc3cc2-n2c1nc1cc(Cl)ccc1c2=O (configuration not stated) ?
TDP1 cell CPT: 20.6µM*; HT1080NT lethal: -12.1%; HT1080 IDH1KD tx: 3.3%; KB-V1 MDR tox: inactive; TDP1 cell noCPT: inconclusive; KB-3-1 cytotox: inactive

What do the screens show for `COc1cc(C2C3=C(COC3=O)Oc3cc4c(cc32)OCO4)ccc1OC(C)=O` (configuration not stated)?
TDP1 cell CPT: 1.64µM*; HT1080NT lethal: inconclusive; HT1080 IDH1KD tx: 5.8µM*; KB-V1 MDR tox: 2.06µM*; TDP1 cell noCPT: 1.84µM*; KB-3-1 cytotox: 0.82µM*

What do the screens show for `CCOc1ccccc1NC(=O)Cn1c(=O)nc(-c2ccccc2F)c2cc(Cl)ccc21`?
TDP1 cell CPT: inconclusive; TDP1 cell noCPT: 20.6µM*

What do the screens show for `COc1ccc(C2C(C#N)=C(N)Nc3onc(C(C)(C)C)c32)c(OC)c1` (configuration not stated)?
TDP1 cell CPT: inconclusive; HT1080NT lethal: -10.6%; HT1080 IDH1KD tx: -13.5%; KB-V1 MDR tox: inactive; TDP1 cell noCPT: 18.4µM*; KB-3-1 cytotox: inconclusive

Results for CCOC(=O)[C@@H]1[C@H]2COc3cc(OC)ccc3[C@@H]2N2C(=O)N(c3ccc(OC)cc3)C(=O)[C@@]12C ?
TDP1 cell CPT: -4.2%; HT1080NT lethal: inconclusive; HT1080 IDH1KD tx: 4.8%; KB-V1 MDR tox: inactive; TDP1 cell noCPT: -2.3%; KB-3-1 cytotox: inconclusive

How did O=C(NCc1ccc(F)cc1)c1ccc2oc(=O)n(Cc3ccccc3)c2c1 do in these assays?
TDP1 cell CPT: inconclusive; KB-V1 MDR tox: inactive; TDP1 cell noCPT: inconclusive; KB-3-1 cytotox: inactive

How did O=C(c1cccc([N+](=O)[O-])c1)c1ccccn1 do in these assays?
TDP1 cell CPT: -0.1%; HT1080NT lethal: 24.2%; HT1080 IDH1KD tx: 2.4%; KB-V1 MDR tox: inactive; TDP1 cell noCPT: -0.4%; KB-3-1 cytotox: inactive

Results for O=C(c1ccc(-n2cccn2)cc1)N1CCN(c2ncccc2C(F)(F)F)CC1 ?
TDP1 cell CPT: inconclusive; HT1080NT lethal: -1.2%; HT1080 IDH1KD tx: -8.4%; KB-V1 MDR tox: inconclusive; TDP1 cell noCPT: inconclusive; KB-3-1 cytotox: inactive

What do the screens show for `CCCCOC(=O)Oc1ccc2c(=O)c(Oc3cccc(C)c3)coc2c1`?
TDP1 cell CPT: -10.2%; HT1080NT lethal: -4.5%; HT1080 IDH1KD tx: 1.0%; KB-V1 MDR tox: inactive; TDP1 cell noCPT: -16.3%; KB-3-1 cytotox: inactive

What do the screens show for `CCCCN1CCCCC1(C)C(=O)NCc1cccc(OC)c1` (configuration not stated)?
TDP1 cell CPT: -29.6%; HT1080NT lethal: 10.4%; HT1080 IDH1KD tx: 0.0%; KB-V1 MDR tox: inactive; TDP1 cell noCPT: inconclusive; KB-3-1 cytotox: inactive

How did COc1ccc(C(C(=O)Nc2ccc(C(C)C)cc2)N(C)C(=O)Cc2cccs2)cc1 (configuration not stated) do in these assays?
TDP1 cell CPT: inconclusive; KB-V1 MDR tox: inactive; TDP1 cell noCPT: inconclusive; KB-3-1 cytotox: inactive

Results for COc1ccc(-c2nnc(-c3cc(OC)c(OC)c(OC)c3)o2)cc1OC ?
TDP1 cell CPT: 14.6µM*; HT1080NT lethal: -3.5%; HT1080 IDH1KD tx: 0.4%; KB-V1 MDR tox: inconclusive; TDP1 cell noCPT: 14.6µM*; KB-3-1 cytotox: inactive

How did COc1ccc(-n2ccnc(NCCc3ccc(S(N)(=O)=O)cc3)c2=O)cc1Cl do in these assays?
TDP1 cell CPT: -27.4%; KB-V1 MDR tox: inactive; TDP1 cell noCPT: inconclusive; KB-3-1 cytotox: inactive

How did Cc1cc(-c2cccs2)c2c(n1)sc1c(=O)[nH]c(=O)[nH]c12 do in these assays?
TDP1 cell CPT: 16.4µM*; HT1080NT lethal: -19.7%; HT1080 IDH1KD tx: -17.8%; KB-V1 MDR tox: inconclusive; TDP1 cell noCPT: inconclusive; KB-3-1 cytotox: inactive

Results for CCN(CC(=O)Nc1ccccc1OC)C(=O)COc1ccc(C#N)cc1 ?
TDP1 cell CPT: 1.9%; HT1080NT lethal: 3.4%; HT1080 IDH1KD tx: -0.2%; KB-V1 MDR tox: inactive; TDP1 cell noCPT: 2.7%; KB-3-1 cytotox: inactive

How did Cc1ccc(-c2ccc(/C=N/NC(N)=S)o2)cc1 do in these assays?
TDP1 cell CPT: 2.91µM*; HT1080NT lethal: -16.4%; HT1080 IDH1KD tx: -21.6%; KB-V1 MDR tox: inconclusive; TDP1 cell noCPT: 4.11µM*; KB-3-1 cytotox: inactive

How did Cc1ccc(F)c(S(=O)(=O)NC(=O)C2(C)CCN2C(=O)Cc2cc(F)ccc2F)c1 (configuration not stated) do in these assays?
TDP1 cell CPT: 1.7%; HT1080NT lethal: 17.5%; HT1080 IDH1KD tx: 5.4%; KB-V1 MDR tox: inactive; TDP1 cell noCPT: 0.3%; KB-3-1 cytotox: inactive

What do the screens show for `COc1ccc(Cl)cc1S(=O)(=O)N1CCN=C1C`?
TDP1 cell CPT: 18.4µM*; HT1080NT lethal: 18.4%; HT1080 IDH1KD tx: -5.0%; KB-V1 MDR tox: inactive; TDP1 cell noCPT: inconclusive; KB-3-1 cytotox: inconclusive

How did CC1Cn2c(C(=O)NCCc3ccc(Cl)cc3)cc3cccc(c32)S1 (configuration not stated) do in these assays?
TDP1 cell CPT: 16.4µM*; KB-V1 MDR tox: inactive; TDP1 cell noCPT: inconclusive; KB-3-1 cytotox: inactive

How did CCc1ccc(OCCCCCn2ccnc2)cc1 do in these assays?
TDP1 cell CPT: inconclusive; HT1080NT lethal: 0.5%; HT1080 IDH1KD tx: -19.4%; KB-V1 MDR tox: inconclusive; TDP1 cell noCPT: 18.4µM*; KB-3-1 cytotox: inactive

What do the screens show for `O=C(C1CCCN(S(=O)(=O)c2cnc[nH]2)C1)N1CCN(c2ccc(Cl)cc2)CC1` (configuration not stated)?
TDP1 cell CPT: 13µM*; HT1080NT lethal: -4.8%; HT1080 IDH1KD tx: -1.7%; KB-V1 MDR tox: inactive; TDP1 cell noCPT: 18.4µM*; KB-3-1 cytotox: inactive
